Reference: paper PMC4552634, “A New Set of Chemical Starting Points with Plasmodium falciparum Transmission-Blocking Potential for Antimalarial Drug Discovery” (PLoS ONE, 2015)
The campaign covered roughly 13,000 compounds. About 3,200 (25%) showed an effect of 50% or more. This is one part of the list.

These molecules were tested on P. falciparum stage V gametocytes. Details: 48 h, 5 µM; inhibitor.
Parameters: BacTiter-Glo ATP luminescence viability of purified stage V gametocytes in 384-well plates, per cent inhibition versus DMSO

| SMILES | % Inhibition [%] |
| --- | --- |
| Nc1nccc2ccc(-c3ccncc3)cc12 [TCMDC-138929] | 32.25 |
| CC(=O)Nc1ccc(CN2CCC(NC(=O)c3ccc(-c4cccc(F)c4)s3)CC2)cc1 [TCMDC-134333] | 6.679 |
| Cc1nc(-c2ccncc2)sc1C(=O)Nc1ccc(Cl)cc1C(=O)Nc1ccc(Cl)cc1 [TCMDC-136515] | 3.625 |
| CCCCCCc1cc2cc(-c3nc(-c4ccc(OC)cc4)cs3)c(=O)oc2cc1O [TCMDC-124081] | -11.41 |
| O=C(NCCCCN1CCC(c2ccc3c(c2OCCOCCO)CCCC3)CC1)c1ccc(-c2ccc(C(F)(F)F)cc2)cc1 [TCMDC-138762] | 96.11 |
| O=C(Nc1ccc(CCNCCCc2ccccc2)cc1)Nc1ccc(Cl)c(Cl)c1 [TCMDC-140703] | 18.38 |
| NS(=O)(=O)c1ccc(CNc2ccc3ncc(-c4ccc(Cl)cc4)n3n2)cc1 [TCMDC-136686] | 45.42 |
| CCN(CC)CCNc1cc(C)nc(/N=C(\N)Nc2ccc(Cl)cc2)n1 [TCMDC-137477] | 81.2 |
| Fc1ccc2nc(-c3cccc(-c4cccc(CNCc5ccccc5)c4)c3)[nH]c2c1 [TCMDC-132699] | -56.67 |
| FC(F)(F)c1ccc2[nH]c(-c3ccc(-c4cccc(CNCC5CCCO5)c4)s3)nc2c1.O=C(O)C(F)(F)F (stereo not drawn) [TCMDC-133099] | -9.129 |
| O=C(NCCN1CCCCC1)c1ccc(CNC(=O)c2ccc(O)c(-c3cccc(C(F)(F)F)c3)c2)cc1 [TCMDC-140817] | 7.187 |
| Fc1ccc2nc(-c3cccc(-c4ccc(CN5CCN(c6cnccn6)CC5)cc4)c3)[nH]c2c1 [TCMDC-132679] | 21.91 |
| CCCCc1ccccc1NS(=O)(=O)c1ccc(OC)c(N2CCNCC2)c1 [TCMDC-139238] | 19.7 |
| COc1ccc2nccc([C@@H](O)CN3CCC(NC(=O)C(c4cc5ccccc5o4)N4CCN(c5ccc(F)cc5)CC4)CC3)c2c1 (stereo partly drawn) [TCMDC-140996] | -29.58 |
| Cc1cc(N[C@@H](Cc2ccccc2)C(=O)NCCOc2ccccc2)nc(NCC2CCCCC2)n1 [TCMDC-134933] | -5.307 |
| O=C(Nc1ccc(Oc2cccnc2)cc1)C1CCN(Cc2cc(Cl)ccc2O)CC1 [TCMDC-124640] | -32.1 |
| COc1cc2ncnc(Nc3ccc(OCc4ccccc4Br)c(OC)c3)c2cc1OC [TCMDC-131915] | -3.642 |
| CCCCNCc1ccc(-c2nc(CN(CCCn3ccnc3)C(=O)Nc3ccc(CC)cc3)cs2)cc1 [TCMDC-141639] | 61.14 |
| CN(CCC(O)c1ccc(Cl)c(Cl)c1)CC1CC1C(=O)c1ccccc1 (stereo not drawn) [TCMDC-136791] | 31.08 |
| CS(=O)(=O)CCNCc1cccc(-c2cc3c(Nc4ccc5c(cnn5Cc5ccccc5)c4)ncnc3s2)c1 [TCMDC-134664] | -36.31 |
| O=C(/C=C/c1ccc(Cl)cc1)NCCCCCN1CCC(c2c[nH]c3ccccc23)CC1 [TCMDC-139234] | 97.27 |

| SMILES | % Inhibition [%] |
| --- | --- |
| Cc1ccc(C2(C)CC(C)(C)N(C(=O)COc3ccc4ccccc4c3)c3ccccc32)cc1 (stereo not drawn) [TCMDC-124089] | -65.04 |
| O=c1c2ccccc2nc(/C=C/c2ccc([N+](=O)[O-])cc2)n1-c1ccccn1 [TCMDC-125664] | 33.94 |
| NC(=O)c1ccccc1OCC(=O)Nc1ccc(-c2cccc(-c3nc4ccc(C(F)(F)F)cc4[nH]3)c2)cc1 [TCMDC-132129] | 71.31 |
| CCNC(=O)c1ccc(-n2nc(C)cc2-c2ccccc2)cc1 [TCMDC-124440] | -33.35 |
| O=[N+]([O-])c1cccc(NC(=S)N2CCCN(Cc3ccc(F)cc3F)CC2)c1 [TCMDC-141015] | 78.9 |
| CN1C(=O)[C@H](NC(=O)[C@@H](Cc2ccccc2)NC(=S)Nc2ccccc2)N=C(c2ccccc2)c2ccccc21 [TCMDC-132115] | 12.99 |
| COc1cc(F)c2nccc([C@@H](O)CN3CCC(NCc4ccc5c(n4)NC(=O)CS5)CC3)c2c1 [TCMDC-141566] | 6.174 |
| COc1ccc2nccc([C@@H](O)CN3CCC(NCc4nc5c(cc4Cl)OCC(=O)N5)C(F)C3)c2c1 (stereo partly drawn) [TCMDC-141722] | 15.19 |
| CC1(C)N=C(N)N=C(N)N1OCc1ccc2ccccc2c1 [TCMDC-125513] | 17.08 |
| NC(=O)c1sc(-n2cnc3ccc(C(=O)NCCN4CCOCC4)cc32)cc1OCc1ccccc1C(F)(F)F [TCMDC-135181] | -45.79 |
| Cc1ccc(-c2cc(C(=O)Nc3ccc(S(=O)(=O)N4CCCCC4C)cc3)[nH]n2)c(O)c1 (stereo not drawn) [TCMDC-124908] | -44.76 |
| CN1CCC[C@H]1COc1ccc(CN2CC[C@H](NC(=O)c3ccc(Cl)c(Cl)c3)C2)cc1Br [TCMDC-140285] | 31.25 |
| Cc1cccc(C)c1N1CCN(C2CCC(NC(=O)/C=C/c3ccccc3)CC2)CC1 (stereo not drawn) [TCMDC-132881] | -29.57 |
| Nc1ncc(-c2ccc(Br)cc2)c(N)n1 [TCMDC-125524] | -3.505 |
| Nc1ccncc1C(=O)NCCCCN1CCN(c2nsc3ccccc23)CC1 [TCMDC-137310] | 70.91 |
| CCCCCOc1ccc(NC2=CC(=O)C(=O)c3ccccc32)cc1 [TCMDC-125724] | -1.294 |
| Cc1ccc(C)c2sc(N3CCN(C(=O)c4ccc([N+](=O)[O-])o4)CC3)nc12 [TCMDC-124315] | 103 |
| CCN(CC)CCN(Cc1ccc(-c2ccc(C(F)(F)F)cc2)cc1)C(=O)Cn1c(CCc2cccc(F)c2F)nc(=O)c2ccc(F)cc21 [TCMDC-141095] | 68.69 |
| O=C(Nc1ccc2oc(-c3ccc(Br)cc3)nc2c1)c1ccc([N+](=O)[O-])o1 [TCMDC-123698] | 17.72 |
| N#Cc1ccc(CN2CCC(Oc3ccc(NC(=O)c4cccs4)cc3)CC2)cc1 [TCMDC-133953] | 32.19 |
| CN(c1ccc(NC(=O)CCOc2ccccc2)cc1)C1CCN(Cc2cccc(O)c2)CC1 [TCMDC-134988] | 49.59 |
